# Source: the supplement of paper PMC11417369
# ± gives the standard deviation of the averaged measurements. In all, about 25,000 sequences were measured (“ln(normalized median fluorescence intensity)”: median about 7.9, highest 2% from about 11 on). The sample as a whole holds a higher share of the highest values than the screen did.
# System: PfAP2-I AP2 domain 3 (GST-tagged)
# Test: gcPBM binding intensity (ln(normalized median fluorescence intensity)); higher = stronger DNA binding
# How it was run: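 For binding intensity, the highest Masliner-normalised natural-log median intensity across replicate spots of either probe orientation was taken. Protein bound to the array was stained with Alexa488 anti-GST antibody and scanned at 488 nm. The protein, GST-tagged P. falciparum DNA-binding domains from E. coli at about 25 μg on average, had been applied for 1 h to an Agilent 4 × 180k array of primer-extended double-stranded 36-bp intergenic genomic probes and negative controls.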
row,Sequence,gcPBM binding intensity (ln)
1,ATAATAAAAATAAGAGAATAAAAATGCAATTTAATG [CACACA_negctrl_site878],7.95 ± 0.47
2,AATACACATAATACATGTACTCACATTGTTATAACA [XGTACX_site4129],8.04 ± 0.53
3,ATATATATATATATGGTGCATGAAAATTTACTTTGA,10.11 ± 0.085
4,TATTACATACATATCTGTACATATATTAATGCACAA [XGTACX_site3315],11.6 ± 1
5,TCAGATCCATAGAAGGTGCAAATAACAAAAATACAA [GTGCAC_site9610],11 ± 0.43
6,TTTTTCTATAAAAAATGTACATATTTTATGAAGGAA [XGTACX_site821],7.96 ± 0.5
7,AATATATAATATATATGTACTTATATATAAAAGATA [XGTACX_site7635],7.8 ± 0.21
8,AAGGAAAAAACAAATACACACAAAAACGCATTATAA [CACACA_site3466],7.87 ± 0.71
9,TTCTTTGTAGTATATTAACACACAACTGTTTATAAT [CACACA_site9305],8.02 ± 0.59
10,GTTATTGAAAAAATAGTGCAATATAACAAAGTAAAA,11.4 ± 0.52
11,TGAATATTCATATGCACACAAATTAATATACATAAT [CACACA_site442],8.675 ± 0.021
12,AAATAAAAAGGGTGCACACAAAAATATATATATATA [CACACA_site1728],11 ± 0.84
13,TATAAATATTTATGTACACACATATACATGTTGAAT [CACACA_site5684],7.95 ± 0.43
14,TATATATATATCAAGTGTACTTGTGTTTGTAATATT [XGTACX_site8854],9.165 ± 0.049
15,ATATAATATTTATATGCACACTTTTCTATATATAAG [CACACA_site6100],9.77 ± 0.15
16,CAAGCACAGAAACACACACACACACCGACACAGACA [CACACA_site4359],8.11 ± 0.24
17,ATATTTTATTTTAATACACACAAGTTATATAACCAC [CACACA_site6508],8.19 ± 0.48
18,ATATATATTATGTGTGTGCACTTTTGTTATTATTAT,9.83 ± 0.014
19,ATAACAAAAATCCTTGTGCACTATTTTAATAGAGTC,11.4 ± 0.12
20,GGTATATTAAAATAGGTGCATAAAACTAAGAGAAAA [GTGCAC_site9781],11.3 ± 0.54
21,TTTATTTTTAACAGTGCACACATAACTTAATTATAT [CACACA_site8681],10.69 ± 0.071

row,Sequence,gcPBM binding intensity (ln)
1,TTTGCGTAGAAATGTGTGCACTGATATTTATAATAA [GTGCAC_site9526],10.6 ± 0.035
2,CAAATATACATATGTAGTACATGTTGTAGATAATTT [XGTACX_site2790],8.01 ± 0.5
3,TATCATATATGAAGGTGTACGATTTATTATATAAAT [XGTACX_site7010],7.87 ± 0.54
4,ATATATTAAAAGGATTAGGAAAAAATATGATTTATC [TGCATGCA_negctrl_site405],7.55 ± 0.78
5,AAAAAAAAAAAACACACACACACACCGATACATACA [CACACA_site8849],7.92 ± 0.45
6,AACATACATAAACACACACACACACCCACAGAGACA [CACACA_site4430],8.32 ± 0.22
7,TGGTTATTTATCTTTATTATAAATATTTACAAATAA [CACACA_negctrl_site1773],7.61 ± 0.38
8,AGAAGAAAAGAAATATGTACATAAACGTCTGAACTA [XGTACX_site1699],7.8 ± 0.71
9,ATATATATATATAGTGCACACATATAAAATATATAT [CACACA_site8884],11.5 ± 0.15
10,AGTAATAGTTTGTGCACACTCAAGTATATCATATAT [CACACA_site4034],10.9 ± 0.24
11,AAAAAAAAAATACAGGTGCAATAAGAAAAAAATGGT,11.4 ± 0.57
12,TAAATTAAAAAACATAAACTATTGGAAACGCATTGA [CACACA_negctrl_site935],7.57 ± 0.64
13,ATATATATATATATAGTGCACATTTATATAATTATT,11.43 ± 0.092
14,TAATATACATATATATGTACATATATATATATATAT [XGTACX_site2684],9.09 ± 0.47
15,TAATAAATCAAATGCACACACACAAAAAAAAAAAAA [CACACA_site161],9.24 ± 0.38
16,TTTTTTATTCATGTAACACACATTTAATTATGAATT [CACACA_site2706],7.98 ± 0.58
17,AAAATAAATAAATATACACACCATATATATATTTTT [CACACA_site5573],7.61 ± 0.39
18,AATATTGTTCACAAGGTGCTTTTTATTCATACTAAT,8.86 ± 0.18
19,GATATACAATTTAAGTGTACTATAATAAAATATATA [XGTACX_site3013],7.79 ± 0.071
20,TATGTTTTTGAATGAGTGCATTAAAATAAAACATTT,11.3 ± 0.61
21,CATAAAAATGGATACACACACATAATATATATATAT [CACACA_site3619],9.08 ± 0.11

row,Sequence,gcPBM binding intensity (ln)
1,ATTATTATTATATTTTGTACATATGTAACAATATAT [XGTACX_site5780],7.83 ± 0.47
2,AAGTTATATTTGTGTACACATAATTTTATACTAATA [CACACA_site5553],8.82 ± 0.33
3,TATAAAAATGTGCACACACACACATATTTATATTTA [CACACA_site6826],9.365 ± 0.007
4,TATATGTGATAACACGCACACAAATGTATATAATTT [CACACA_site2593],8.1 ± 0.28
5,GGTGTTTTTCACAGATGTACACAAATAAAAAAGAAA [XGTACX_site4454],8.39 ± 0.47
6,TAAATAAAAAAAAAAAGTACATACATACAAACATAT [XGTACX_site4427],7.79 ± 0.47
7,TATATACATATATGCACACAAAAAAATATATATTTT [CACACA_site1729],8.99 ± 0.11
8,TTTTTTATTTTGTGCACACACATAAAAATATATATA [CACACA_site761],11.2 ± 0.31
9,TTCTCATTCAAATTAGTGCATTTTTGTTATTACATT,9.81 ± 0.2
10,GTGCTAAAAGTATATGCACACACATATATATGCACA [CACACA_site8472],10.9 ± 0.55
11,GAGTGAAATATGCAAACACACACGAGAAAAATGTAT [CACACA_site3196],8.09 ± 0.85
12,AATATAAACACAAACACACACATATATATATATATA [CACACA_site4307],9.49 ± 0.45
13,TGTGTTCATATATGCACACGCATATATATTATTGTT [CACACA_site3822],9.1 ± 0.25
14,TAAATATATTAAGCTTGTACATGAAAAAAAAAAAAA [XGTACX_site3264],8.1 ± 0.59
15,AAAAAAAAATAATATTGTACACACATAAATTCTTTG [XGTACX_site4315],7.51 ± 0.47
16,AAAAATAAACAATATATAGTTATATATATATATATA [TGCATGCA_negctrl_site82],9.29 ± 0.69
17,TTCATATTATAGTGCACACAAAAATATATATATGGT [CACACA_site2855],11.3 ± 0.43
18,TTATACAGGACAATAGTGCACATAAATATATGTATA,11.2 ± 0.51
19,ATATTCCTACATACAACACACGACGTTCTCATAAGA [CACACA_site231],8.06 ± 0.66
20,AAGTGCATATTATTCACACATAATAATTGTATACCT [CACACA_site5965],10.3 ± 0.47
